From PubChem BioAssay (NCI)
Compounds without any hit were thinned out: in the full panel of roughly 83,000, 20% have a hit.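 Cell lines were cultured in 96-well plates, exposed to a single compound concentration, and assessed for percent growth 48 hours later.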 Values without a mark were called inactive. Active and inactive are the calls of the source. Rule for the calls: active = growth percent below 10; inactive = the rest.

Tests used:
Experiment in all cases: NCI-60 one-dose screen, 48 h (100 = growth as untreated, 0 = no growth, -100 = all killed)
Settings in all cases: 10 µM unless noted
RPMI-8226 leukemia = tested on: RPMI-8226 leukemia
OVCAR-8 ovarian = tested on: OVCAR-8 ovarian
OVCAR-5 ovarian = tested on: OVCAR-5 ovarian
OVCAR-4 ovarian = tested on: OVCAR-4 ovarian
SK-OV-3 ovarian = tested on: SK-OV-3 ovarian
IGROV1 ovarian = tested on: IGROV1 ovarian
HS 578T breast = tested on: HS 578T breast
NCI/ADR-RES ovarian = tested on: NCI/ADR-RES ovarian
T-47D breast = tested on: T-47D breast
BT-549 breast = tested on: BT-549 breast
SW-620 colon = tested on: SW-620 colon
MCF7 breast = tested on: MCF7 breast
HCT-116 colon = tested on: HCT-116 colon
HCC-2998 colon = tested on: HCC-2998 colon
KM12 colon = tested on: KM12 colon
OVCAR-3 ovarian = tested on: OVCAR-3 ovarian
MDA-MB-435 melanoma = tested on: MDA-MB-435 melanoma

Structure (SMILES) | growth (RPMI-8226 leukemia) | growth (OVCAR-8 ovarian) | growth (OVCAR-5 ovarian) | growth (OVCAR-4 ovarian) | growth (SK-OV-3 ovarian) | growth (IGROV1 ovarian) [%] | growth (HS 578T breast) | growth (NCI/ADR-RES ovarian) | growth (T-47D breast) | growth (BT-549 breast) | growth (SW-620 colon) | growth (MCF7 breast) | growth (HCT-116 colon) | growth (HCC-2998 colon) | growth (KM12 colon) | growth (OVCAR-3 ovarian) | growth (MDA-MB-435 melanoma)
COc1ccc(N/N=C/c2c(-c3ccc(S(C)(=O)=O)cc3)nc3ccccn23)cc1 | 32.2% | 49.1% | 67.4% | 42.1% | 62.2% | 51.9 | 62.4% | 34% | 26.2% | 60.5% | 30.1% | 24.3% | 32.5% | 49.3% | – | – | –
CCOC(=O)c1c(Nc2ccccc2)nn2c(N)c(C#N)c(-c3ccc(F)cc3)nc12 | 70.4% | 97.4% | 108% | 87% | 93.2% | 93.1 | 79.6% | 97.4% | 64.6% | 98.7% | 86.5% | – | 87.4% | 110% | 87.3% | – | –
CS(=O)(=O)c1ccc(-c2nc3ccccn3c2/C=N/Nc2nc(-c3ccc(Br)cc3)cs2)cc1 | 94.1% | 99.1% | 110% | 107% | 140% | – | 112% | 107% | 94% | 114% | 98.2% | 92.4% | 101% | 120% | 101% | 139% | 97.2%
CCOC(=O)c1c(Nc2ccccc2)nn2c(N)c(C#N)c(-c3ccc(OC)cc3)nc12 | 88.7% | 66.1% | 101% | 35.9% | 55.9% | – | 19.4% | 73.3% | 61.3% | 52.6% | 94.7% | 70.3% | 77.8% | 92.5% | 83% | 101% | 79%
O=C(N/N=C/c1ccc([N+](=O)[O-])o1)c1[nH]c2ccc(Br)cc2c1-c1ccccc1 | 0.483% (active) | -5.13% (active) | 35.7% | 38.2% | 30.4% | 15.6 | 8.44% (active) | 18.7% | 53.9% | -32.1% (active) | 10.5% | 7.95% (active) | -8.73% (active) | 2.07% (active) | 15.3% | – | –
Cc1nc(-c2cc3ccccc3oc2=O)ccc1C(=O)/C=C/c1ccc(Cl)c(Cl)c1 | 101% | 99.5% | 113% | 107% | 127% | 104 | 90.7% | 105% | – | 108% | 101% | 86.3% | 103% | 107% | 103% | – | 103%
COC1CCN(Cc2ccc3c(NNC(=O)c4cnccn4)nc4cc(F)ccc4n23)C1 (configuration not stated) | 20.2% | 14.4% | 49.9% | 21% | 38.1% | – | 68.5% | 24% | 24.2% | 51.7% | 24% | 14% | 4.53% (active) | 59.9% | 22.6% | 5.16% (active) | 37.2%
O=C(NNc1nc2cc(F)ccc2n2c(CN3CC4(COC4)C3)ccc12)c1cnccn1 | 22% | 8.35% (active) | 38.1% | 33.3% | 15.2% | 18.6 | 65.3% | 22% | – | 36.4% | 27.1% | 13.6% | – | 57.3% | 23% | – | –
N#Cc1c(-c2ccc(Cl)cc2)nc2c(-c3ccccc3)c(Nc3ccccc3)nn2c1N | 54.1% | 48.6% | 67.4% | -7.41% (active) | 42.7% | – | 37.3% | 38.9% | 52.9% | 94.4% | 40.6% | 47.9% | 20.7% | 90.7% | 60% | 58.4% | 58.7%
COc1ccc(-n2c(SCC(=O)Nc3ccc(-c4nc5ccccc5[nH]4)cc3)nc3ccccc3c2=O)cc1 | -21.2% (active) | 20.9% | 68.5% | -33.7% (active) | 136% | – | 28.7% | 32.5% | -51.8% (active) | -65% (active) | 8.47% (active) | -49.2% (active) | -39.6% (active) | 34.8% | 18.7% | -34.8% (active) | -14.4% (active)
O=C1Nc2ccccc2Oc2ccc(S(=O)(=O)CC3CO3)cc21 (configuration not stated) | 44.9% | 64.3% | 85.5% | 70.1% | 122% | 62.3 | 60.6% | 98.2% | 47.5% | 25% | 17.9% | 18.1% | 46.3% | 71.9% | – | – | –
COc1cc2nc(-c3ccc(Cl)cc3)cc(OCCCNCC3CCCO3)c2cc1OC (configuration not stated) | 8.63% (active) | 42.2% | 50.1% | 79.4% | 88.4% | 33.7 | 76.6% | 46.8% | 77.1% | 87.7% | 54.3% | – | – | 70.6% | 39.8% | – | –
Cn1c(SCC(=O)Nc2ccc(-c3nc4ccc([N+](=O)[O-])cc4[nH]3)cc2)nc2ccccc2c1=O | 94.7% | 77.8% | 96% | 67.5% | 120% | 75.9 | 81.5% | 88.9% | 72.1% | 27.8% | 87.3% | – | 70.9% | 84.6% | 65.5% | – | 93.4%
OC1CCN(CCCOc2c3ccccc3nc3c2oc2ccccc23)CC1 | -24% (active) | -44.9% (active) | -8.63% (active) | 4.9% (active) | -10.8% (active) | – | 8.94% (active) | -17.9% (active) | 1.32% (active) | 7.19% (active) | 1.37% (active) | 0.978% (active) | 3.79% (active) | -12.4% (active) | 5.22% (active) | -18.7% (active) | -10.5% (active)
Nc1c(C(=O)Nc2ccc(Cl)cc2)sc2nc(-c3cnccn3)cc(-c3cccs3)c12 | 85.1% | 48.1% | 66.2% | 61.3% | 74.1% | 74.2 | 47.1% | 68.3% | – | 65.3% | 66.3% | 55.3% | 41.6% | 104% | – | – | –
Cc1c(Nc2nnc(SCC(=O)Nc3sc4c(c3C#N)CCCC4)s2)c(=O)n(-c2ccccc2)n1C | 96.7% | 100% | 114% | 108% | 120% | – | 109% | 99.5% | 97.3% | 113% | 103% | 93.5% | 102% | 115% | – | 99.1% | 104%
Clc1ccc2oc3c(NCCCn4ccnc4)c4ccccc4nc3c2c1 | 37.6% | 43.4% | 50.1% | 63% | 93.9% | 36.5 | 61.7% | 41.2% | 88.9% | 76.9% | 16.9% | 8.8% (active) | 11.2% | 55.2% | 30.9% | – | –
CN1C(=O)N(c2ccccc2)C2N=C(N/N=C/c3ccccc3)SC21 (configuration not stated) | 22.5% | 25.7% | 35.1% | 68.3% | 37.1% | – | 2.36% (active) | 30.7% | 32.6% | 52.4% | 15.2% | 24% | 22.5% | 51.5% | – | 13.2% | -24.9% (active)
